# Source: PubChem BioAssay (Tox21)
# Records with an inconclusive call do not appear. A call without a number means that no potency is given here. Active and inactive are the calls of the source. Calls come from the whole dose curve.
# Assay: p53 small molecule agonists, cell-based qHTS assay: qHTS cell viability counter screen (AID 1963581); note: nearly all actives have a fitted effect of over 45% in size
# Summary of the method: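 Counter screen read by CellTiter-Glo luminescence (ATP content, 30 min at room temperature), run in the same wells as the beta-lactamase reporter read. HCT-116 p53RE-bla cells saw compounds for 16 h at 37 C.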
# Potency is the fitted concentration of half-maximal effect.
row,SMILES,Potency
1,CC(COC(=O)c1ccccc1)OC(=O)c1ccccc1 (stereo not given),inactive
2,CCC(=O)CC,inactive
3,CC(C)CCCCCCc1ccc(O)cc1,45.8 µM (active)
4,CC(C)(C)c1ccc(S)cc1,inactive
5,OCc1c2ccccc2cc2ccccc12,inactive
6,OCCN1CCNCC1,inactive
7,CCC(C)(C)C1CCCCC1OC(C)=O (stereo not given),inactive
8,CCCCC(CC)COC(=O)CCCCCCCC(=O)OCC(CC)CCCC (stereo not given),inactive
9,CC(C=O)c1ccccc1 (stereo not given),inactive
10,Cc1ccc2c(ccc3ccccc32)c1,inactive
11,O=C(O)c1cc(O)c(O)c(O)c1,inactive
12,CCCC(=O)C(C)=O,inactive
13,CC(Cl)COP(=O)(OCC(C)Cl)OCC(C)Cl (stereo not given),inactive
14,NCC1(Cc2noc(=O)[nH]2)CCCCC1,inactive
15,CC(C)(C)NCC(O)COc1ccccc1OCC1CCCO1 (stereo not given),inactive
16,FC(F)(F)c1ccccc1-n1ccnc1,inactive
17,CCCCC(CC)COC(=O)c1ccc(O)cc1 (stereo not given),40.6 µM (active)
18,Cc1ccc(S(=O)(=O)NC2CCCCC2)cc1,inactive
19,O=C(O)CNC(=O)c1ccccc1I,inactive
20,C/C=C/CO,inactive
21,Oc1ccc(OCc2ccccc2)cc1,inactive
22,O=Cc1cccc([N+](=O)[O-])c1,inactive

row,SMILES,Potency
1,CCC(=O)OC(C)c1ccccc1 (stereo not given),inactive
2,CC(=O)O[C@]1(C(C)=O)CC[C@H]2[C@@H]3C=C(C)C4=CC(=O)CC[C@]4(C)[C@H]3CC[C@@]21C,inactive
3,CCOCCOCCOCC,inactive
4,O=C(O)c1cccc(C[C@@H]2COc3ccc(OCc4nc5cc(F)ccc5s4)cc3[C@@H]2O)c1,inactive
5,COc1cccc(OC)c1,inactive
6,CCCCC1CCC(=O)O1 (stereo not given),inactive
7,CN(CC1(C)CCCO1)S(=O)(=O)c1ccc(Cl)c(S(N)(=O)=O)c1 (stereo not given),inactive
8,CN(C)CCCNCCC#N,inactive
9,CNC(=O)c1c(I)c(NC(C)=O)c(I)c(C(=O)O)c1I,inactive
10,Nc1nccs1,inactive
11,CCCCCCCCCCCCCCC(=O)O,inactive
12,NCc1cccc(CN)c1,inactive
13,Cc1cc(C)c(C(=O)O)c(C)c1,inactive
14,O=C(O)c1cc(-c2ccccc2)nc2ccccc12,inactive
15,Oc1ccc(C(c2ccc(O)cc2)C(Cl)(Cl)Cl)cc1,inactive
16,Cc1ccc(S(=O)(=O)NC(=O)NC2CCCCCCC2)cc1,inactive
17,Nc1nc(N)c2nc(-c3ccccc3)c(N)nc2n1,inactive
18,O=C(O)CNC(=O)c1ccc(CO)o1,inactive
19,CN(C)c1ccc2nc3ccc(=[N+](C)C)cc-3sc2c1,inactive
20,Cc1sccc1Br,inactive
21,CC(C)CCCCOC(=O)c1ccccc1C(=O)OCCCCC(C)C,inactive
22,CCOC(OCC)OCC,inactive

row,SMILES,Potency
1,O=S(=O)(O)c1ccccc1O,inactive
2,CC1CC(OC(=O)c2ccccc2O)CC(C)(C)C1 (stereo not given),inactive
3,CCOc1ccc(N)c([N+](=O)[O-])c1,inactive
4,Cn1cnc2c(F)c(Nc3ccc(Br)cc3Cl)c(C(=O)NOCCO)cc21,inactive
5,CN(C)N=Nc1ccccc1,inactive
6,O=c1[nH]c2ccccc2c(=O)n1CCCl,inactive
7,C(=C\c1ccccc1)/c1ccccc1,inactive
8,COc1ccccc1N=Nc1c(S(=O)(=O)O)cc2cc(S(=O)(=O)O)cc(NC(C)=O)c2c1O,inactive
9,O=C1c2ccccc2C(=O)C1c1ccc2cc(S(=O)(=O)O)cc(S(=O)(=O)O)c2n1,inactive
10,C=CCS(=O)(=O)O,inactive
11,CNCCS(=O)(=O)O,inactive
12,CCCCCCCCc1ccc(Nc2ccc(CCCCCCCC)cc2)cc1,inactive
13,CC1=CC[C@@]23C[C@@H]1C(C)(C)[C@@H]2CC[C@H]3C,inactive
14,N=C(N)c1ccccc1,inactive
15,Cc1cccc2c1ccc1ccccc12,inactive
16,COc1cccc(OC)c1O,inactive
17,O=C(O)c1cc2ccccc2nc1C(=O)O,inactive
18,C[CH2][Ge]([Cl])([CH2]C)[CH2]C,inactive
19,Nc1cccc2c1CN(C1CCC(=O)NC1=O)C2=O (stereo not given),inactive
20,O=C1OC(=O)c2ccccc21,inactive
21,C/C=C(\C)C(=O)OC/C=C(\C)CCC=C(C)C,inactive
